Results reported in the supplement of paper PMC13380429.

What follows are compounds tested on Vero E6 infected with SARS-CoV-2 (assay: morphology score (similarity to uninfected cells); higher = more like uninfected cells). Conditions: 24 h.

Question: How did the morphology score turn out when `Nc1ccc(S(=O)(=O)Nc2ccc(Cl)nn2)cc1` [sulfachlorpyridazine] (10 µM) was run?
Answer: 0.104

Question: `Oc1ccc2ccccc2c1` [beta-naphthol] (10 µM) was tested. Which morphology score did it give?
Answer: -0.0489

Question: How did the morphology score turn out when `Nc1nc(-c2nn(Cc3ccccc3F)c3ncccc23)ncc1C1CC1` (0.833333 µM) was run?
Answer: -0.057

Question: Which morphology score does the source give for `COc1ccc(Cl)cc1NC(=O)Nc1cc(C)nc2ccccc12` (10 µM) here?
Answer: 0.148

Question: With `CC(C)NCC(O)COc1cccc2[nH]c3ccccc3c12` (stereo not given) [carazolol] (10 µM) as the compound, how does the morphology score read?
Answer: -0.011

Question: For `Oc1cccc(-c2nc(N3CCOCC3)c3oc4ncccc4c3n2)c1` (10 µM), which morphology score is on record?
Answer: -0.0667

Question: For `Nc1ccn(C[C@@H](CO)OCP(=O)(O)O)c(=O)n1` [cidofovir] (10 µM), which morphology score is on record?
Answer: 0.0279

Question: Which morphology score does the source give for `CC1(C)S[C@@H]2[C@H](NC(=O)[C@H](N)c3ccc(O)cc3)C(=O)N2[C@H]1C(=O)O` [amoxicillin] (10 µM) here?
Answer: -0.146

Question: Which morphology score does the source give for `O=C(O)c1ccc(-c2ccc3cc(O)c(C45CC6CC(CC(C6)C4)C5)cc3c2)cc1` (10 µM) here?
Answer: -0.0522

Question: `Cc1onc(-c2ccccc2)c1-c1ccc(S(N)(=O)=O)cc1` [valdecoxib] (10 µM) was tested. Which morphology score did it give?
Answer: -0.0646

Question: For `OCc1c[nH]c2ccccc12` [indole-3-carbinol] (10 µM), which morphology score is on record?
Answer: 0.0621

Question: Which morphology score does the source give for `N[C@H](Cc1ccccc1)C(=O)O` [D-phenylalanine] (10 µM) here?
Answer: 0.0544

Question: `Cc1cc(OCc2nnc(SC3CCCC3)n2-c2cccnc2)ccc1-c1ccc(S(C)(=O)=O)cc1` (0.833333 µM) was tested. Which morphology score did it give?
Answer: 0.0612

Question: How did the morphology score turn out when `FC(F)(F)c1cc(NC(=S)Nc2ccc(Br)cc2-c2nnn[nH]2)cc(C(F)(F)F)c1` (10 µM) was run?
Answer: 0.0928

Question: How did the morphology score turn out when `N=C(N)S/C=C\C(=O)O` (10 µM) was run?
Answer: 0.101

Question: `CCc1nc(C(N)=O)c(Nc2ccc(N3CCC(N4CCN(C)CC4)CC3)c(OC)c2)nc1NC1CCOCC1` [gilteritinib] (0.833333 µM) was tested. Which morphology score did it give?
Answer: 0.272

Question: How did the morphology score turn out when `C[N+]12CCC(CC1)C(OC(=O)C(O)(c1ccccc1)c1ccccc1)C2` (stereo not given) [clidinium] (10 µM) was run?
Answer: -0.064

Question: With `Cn1cc(-c2ccncc2)c(-c2ccc(OCc3ccc4ccccc4n3)cc2)n1` (10 µM) as the compound, how does the morphology score read?
Answer: 0.927

Question: With `Cc1ccc(O)c([C@H](CCN(C(C)C)C(C)C)c2ccccc2)c1` [tolterodine] (10 µM) as the compound, how does the morphology score read?
Answer: 0.35

Question: With `Fc1ccccc1CNCc1ccc(-c2ccnc3[nH]ccc23)cc1` (10 µM) as the compound, how does the morphology score read?
Answer: -0.0487

Question: `Cc1cc(=O)[nH]c(=S)[nH]1` [methylthiouracil] (10 µM) was tested. Which morphology score did it give?
Answer: 0.0905

Question: With `CCn1c(-c2nonc2N)nc2cncc(C(=O)N3CC[C@H](N)C3)c21` (0.833333 µM) as the compound, how does the morphology score read?
Answer: 0.488

Question: With `O=C(O)Cc1sc(-c2ccccc2)nc1-c1ccc(Cl)cc1` [fentiazac] (10 µM) as the compound, how does the morphology score read?
Answer: 0.0803

Question: Which morphology score does the source give for `OCCN1CCN(CC/C=C2/c3ccccc3Sc3ccc(C(F)(F)F)cc32)CC1` [flupentixol] (10 µM) here?
Answer: 0.506

Question: For `C[C@H](CCC(=O)O)[C@H]1CC[C@H]2[C@@H]3C[C@H](O)[C@@H]4C[C@H](O)CC[C@]4(C)[C@H]3CC[C@]12C` [Hyodeoxycholic acid (HDCA)] (10 µM), which morphology score is on record?
Answer: 0.109

Question: Which morphology score does the source give for `Cc1nc2ccccn2c(=O)c1CCN1CCC(C(=O)c2ccc(F)cc2)CC1` [pirenperone] (10 µM) here?
Answer: 0.172

Question: Which morphology score does the source give for `O=C1NCCc2[nH]c(-c3ccncc3)cc21` (0.833333 µM) here?
Answer: 0.0617

Question: `CC(C)(C)Nc1nc(Nc2ccc(C(N)=O)cc2)cc(N)c1C#N` (0.833333 µM) was tested. Which morphology score did it give?
Answer: 0.029

Question: For `NCC1(CC(=O)O)CCCCC1` [gabapentin] (10 µM), which morphology score is on record?
Answer: -0.108

Question: `CCN1CCN(C(=O)N[C@@H](C(=O)N[C@@H]2C(=O)N3[C@@H]2SC(C)(C)[C@@H]3C(=O)O)c2ccccc2)C(=O)C1=O` [piperacillin] (10 µM) was tested. Which morphology score did it give?
Answer: 0.11

Question: Which morphology score does the source give for `COC(c1ccccc1)(c1ccccc1)[C@H](Oc1nc(C)cc(C)n1)C(=O)O` [ambrisentan] (10 µM) here?
Answer: -0.0233

Question: `COC[C@@H](c1ccc(C(F)(F)F)cc1)N1CCN(C2(C)CCN(C(=O)c3c(C)ncnc3C)CC2)C[C@@H]1C` [vicriviroc] (10 µM) was tested. Which morphology score did it give?
Answer: 0.189

Question: Which morphology score does the source give for `N=C(N)Nc1ccc(C(=O)Oc2ccc3cc(C(=N)N)ccc3c2)cc1` [nafamostat] (10 µM) here?
Answer: 0.172

Question: With `COc1ccc2cc1Oc1cc3c(cc1OC)CC[N+](C)(C)[C@H]3Cc1ccc(cc1)Oc1c(OC)c(OC)cc3c1[C@@H](C2)[N+](C)(C)CC3` [metocurine] (10 µM) as the compound, how does the morphology score read?
Answer: 0.103

Question: With `Cc1ccccc1C(=O)c1ccc(Nc2ccc(Br)cc2N)cc1Cl` (10 µM) as the compound, how does the morphology score read?
Answer: -0.138

Question: With `Cc1ccc(C(=O)C(C)CN2CCCCC2)cc1` (stereo not given) [tolperisone] (10 µM) as the compound, how does the morphology score read?
Answer: 0.383

Question: How did the morphology score turn out when `C[C@H]1NC(=O)NC1=O` [5-methylhydantoin-(D)] (10 µM) was run?
Answer: 0.121

Question: How did the morphology score turn out when `CC(C)(C)[C@H]1CC[C@H](CC2=C(O)C(=O)c3ccccc3C2=O)CC1` [buparvaquone] (0.833333 µM) was run?
Answer: 0.0418

Question: With `O=[N+]([O-])c1cc(Cl)ccc1S(=O)(=O)N1CCN(Cc2ccccc2)CC1` (10 µM) as the compound, how does the morphology score read?
Answer: -0.0654

Question: How did the morphology score turn out when `N=C(N)c1ccc(/C=C/c2ccc(C(=N)N)cc2O)cc1` [hydroxystilbamidine] (10 µM) was run?
Answer: 0.115
